# Data taken from PubChem BioAssay.
# Activity calls are given as the source filed them.
# How the values were obtained:
# [1] = test system: Plasmodium falciparum Sir2 (PF13_0152, Sir2A); assay: pfSir2 binders on small-molecule microarrays, primary screen, biochemical, small-molecule microarray, 635 nm fluorescence (AID 1098); conditions: small-molecule microarray binding, fluorescence 635 nm; higher = more signal;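 also: score merges spot fluorescence intensity with its signal-to-noise ratio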
# [2] = small-molecule microarray binders of probe aDKK1, primary screen, biochemical, biotinylated probe, 635/667 nm fluorescence (AID 1099); conditions: higher = more signal;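 also: score merges 667nm spot fluorescence with signal to noise across triplicate slides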
# [3] = small-molecule microarray binders of probe aCHRDL2, primary screen, biochemical, biotinylated probe, 635/667 nm fluorescence (AID 1100); conditions: higher = more signal
# [4] = splicing luciferase reporter signal modulators, primary screen, spliceosome inhibition project, cell-based, HEK293, splice +/- reporter (AID 1101); conditions: luminescence, 24 h, higher = more signal, called active from +8 up or from −8 down;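 also: HEK293 cells carrying a splicing-competent luciferase reporter gene; test concentration not given here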
# [5] = target: Fibroblast growth factor 10 (Homo sapiens) (UniProt O15520); assay: FGF10 binders on small-molecule microarrays, primary screen, biochemical, small-molecule microarray, 635 nm fluorescence (AID 1102); conditions: FGF10 binding, fluorescence 635 nm, higher = more signal
# [6] = test system: glycogen synthase kinase-3 (GSK3A per assay name; protocol says GSK3B); assay: GSK3 binders on small-molecule microarrays, primary screen, biochemical, small-molecule microarray, 635 nm fluorescence, GSK3A (AID 1103); conditions: small-molecule microarray binding, fluorescence 635 nm; higher = more signal; also: the record names both GSK3A and GSK3B
# [7] = target: Epidermal growth factor receptor (Homo sapiens) (UniProt P00533); assay: EGFR binders on small-molecule microarrays, primary screen, biochemical, small-molecule microarray, 635 nm fluorescence (AID 1104); conditions: EGFR binding, higher = more signal;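 also: score merges 667 nm emission intensity with spot signal to noise over triplicate slides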
# [8] = target: Follistatin-related protein 3 (Homo sapiens) (UniProt O95633); assay: FSTL3 binders on small-molecule microarrays, primary screen, biochemical, small-molecule microarray, 635 nm fluorescence (AID 1105); conditions: FSTL3 binding, higher = more signal;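 also: score merges emission near 667 nm and signal to noise per printed spot across three slides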
# [9] = target: Dickkopf-related protein 1 (Homo sapiens) (UniProt O94907); assay: DKK1 binders on small-molecule microarrays, primary screen, biochemical, small-molecule microarray, 635 nm fluorescence scan (AID 1106); conditions: DKK1 binding, higher = more signal;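 also: score merges emission near 667 nm with signal to noise over three replicate slides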
# [10] = test system: Inhibin beta A chain (activin A); assay: INHBA (activin A) binders on microarrays, primary screen, biochemical, small-molecule microarray, 635 nm fluorescence scan (AID 1107); conditions: small-molecule microarray binding, higher = more signal;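 also: mouse activin A protein probed at 4.33 µg/mL on printed slides; score merges bound-protein fluorescence near 667 nm with spot signal-to-noise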
# [11] = test system: Human papillomavirus type 1a protein E7 (residues 44-93); assay: HPV1a E7 fragment binders on microarrays, primary screen, biochemical, small-molecule microarray, residues 44-93, 635 nm fluorescence (AID 1108); conditions: small-molecule microarray binding, fluorescence 635 nm; higher = more signal;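 also: E7 fragment applied at 1 µg/mL in TBST for 1 h at 4 C; score combines spot fluorescence with its signal to noise ratio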
# [12] = modulators of HCV replicon luciferase signal, primary screen, HCV replication inhibitor project, Huh7 cells, luciferase reporter (AID 1109); conditions: 48 h, higher = more signal;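 also: huh7 hepatoma cells harbouring a luciferase neomycin HCV replicon reporter; luciferase luminescence as measure of HCV replicon replication; test concentration not given here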
# [13] = target: Left-right determination factor 2 (Homo sapiens) (UniProt O00292); assay: LEFTY2 binders on small-molecule microarrays, primary screen, biochemical, small-molecule microarray, 635 nm fluorescence scan (AID 1110); conditions: LEFTY2 binding, higher = more signal
# [14] = target: Calmodulin-1 (Homo sapiens) (UniProt P0DP23); assay: CALM1 binders on microarrays, EGTA buffer, profiling panel, biochemical, small-molecule microarray, Cy5-labelled CALM1 (AID 1111); conditions: Cy5-CALM1 binding fluorescence, higher = more signal;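 also: labelled calmodulin applied in Tris saline Tween buffer holding calcium plus EGTA and DTT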
# [15] = target: Calmodulin-1 (Homo sapiens) (UniProt P0DP23); assay: calcium-bound CALM1 binders on microarrays, profiling panel, artefact control for SMM control-protein annotation, biochemical, small-molecule microarray, Cy5-labelled CALM1, plus calcium (AID 1112); conditions: Cy5-CALM1 binding fluorescence, higher = more signal;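 also: score merges spot fluorescence with signal to noise from triplicate slides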
# [16] = small-molecule microarray binders of probe aWnt5a, primary screen, biochemical, biotinylated probe, 635/667 nm fluorescence (AID 1113); conditions: higher = more signal;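 also: score merges 667 nm fluorescence intensity with signal-to-noise per printed feature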
# [17] = small-molecule microarray binders of probe aShh, primary screen, biochemical, biotinylated probe, 635/667 nm fluorescence (AID 1114); conditions: higher = more signal;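 also: probe is biotin-labelled aShh protein from a stem cell growth factor screen; measures binding of labelled protein to compounds printed on the slide; score merges feature fluorescence at 667 nm with signal-to-noise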
# [18] = small-molecule microarray binders of probe aNog, primary screen, biochemical, biotinylated probe, 635/667 nm fluorescence (AID 1115); conditions: higher = more signal;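 also: probe is biotinylated aNog protein used at 0.15 µg/mL for 1 h at 4 C; z-score combines 667 nm fluorescence of each spot with its signal to noise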
# [19] = target: Torsin-1A-interacting protein 1 (Homo sapiens) (UniProt Q5JTV8); assay: LAP1 binders from COS7 cell lysate, primary screen, small-molecule microarray, 635/667 nm fluorescence (AID 1116); conditions: COS7-hLAP1 lysate binding, 635 nm fluorescence, higher = more signal
# [20] = target: Alpha-bungarotoxin (Bungarus multicinctus) (UniProt P60615); assay: alpha-bungarotoxin binders on microarray, profiling panel, artefact control for SMM control protein annotation, biochemical, small-molecule microarray, Alexa647 label, 635/667 nm fluorescence (AID 1117); conditions: alpha-BTX-A647 binding fluorescence, higher = more signal
# Alpha-bungarotoxin (Bungarus multicinctus), sequence (P60615 whole entry, looked up): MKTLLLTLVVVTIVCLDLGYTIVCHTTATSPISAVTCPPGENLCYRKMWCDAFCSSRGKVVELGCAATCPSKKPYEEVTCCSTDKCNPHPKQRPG
# Left-right determination factor 2 (Homo sapiens), sequence (O00292 whole entry, looked up): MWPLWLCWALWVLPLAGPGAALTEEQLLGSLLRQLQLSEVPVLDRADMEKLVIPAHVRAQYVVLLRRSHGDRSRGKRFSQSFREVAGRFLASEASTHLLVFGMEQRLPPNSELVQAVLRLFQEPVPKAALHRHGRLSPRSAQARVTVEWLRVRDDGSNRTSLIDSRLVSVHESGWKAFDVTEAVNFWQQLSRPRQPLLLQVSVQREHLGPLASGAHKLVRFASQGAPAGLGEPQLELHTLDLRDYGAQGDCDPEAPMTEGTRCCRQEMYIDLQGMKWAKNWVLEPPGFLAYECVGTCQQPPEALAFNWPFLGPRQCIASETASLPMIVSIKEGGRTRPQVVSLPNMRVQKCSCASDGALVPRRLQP
# Fibroblast growth factor 10 (Homo sapiens), sequence (O15520 whole entry, looked up): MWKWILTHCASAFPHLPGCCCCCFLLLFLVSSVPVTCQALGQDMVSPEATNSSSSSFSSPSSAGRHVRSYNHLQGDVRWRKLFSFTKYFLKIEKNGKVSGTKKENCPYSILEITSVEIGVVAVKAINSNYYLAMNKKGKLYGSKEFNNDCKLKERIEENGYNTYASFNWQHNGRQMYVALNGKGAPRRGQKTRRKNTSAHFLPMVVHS
# Follistatin-related protein 3 (Homo sapiens), sequence (O95633 whole entry, looked up): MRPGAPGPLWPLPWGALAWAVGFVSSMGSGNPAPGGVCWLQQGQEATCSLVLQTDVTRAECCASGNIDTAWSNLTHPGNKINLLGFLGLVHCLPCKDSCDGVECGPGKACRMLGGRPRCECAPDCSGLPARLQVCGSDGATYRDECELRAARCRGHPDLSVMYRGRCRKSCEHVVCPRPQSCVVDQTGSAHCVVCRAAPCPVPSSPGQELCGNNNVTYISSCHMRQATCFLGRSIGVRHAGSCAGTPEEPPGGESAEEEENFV
# Epidermal growth factor receptor (Homo sapiens), sequence (P00533 whole entry, looked up): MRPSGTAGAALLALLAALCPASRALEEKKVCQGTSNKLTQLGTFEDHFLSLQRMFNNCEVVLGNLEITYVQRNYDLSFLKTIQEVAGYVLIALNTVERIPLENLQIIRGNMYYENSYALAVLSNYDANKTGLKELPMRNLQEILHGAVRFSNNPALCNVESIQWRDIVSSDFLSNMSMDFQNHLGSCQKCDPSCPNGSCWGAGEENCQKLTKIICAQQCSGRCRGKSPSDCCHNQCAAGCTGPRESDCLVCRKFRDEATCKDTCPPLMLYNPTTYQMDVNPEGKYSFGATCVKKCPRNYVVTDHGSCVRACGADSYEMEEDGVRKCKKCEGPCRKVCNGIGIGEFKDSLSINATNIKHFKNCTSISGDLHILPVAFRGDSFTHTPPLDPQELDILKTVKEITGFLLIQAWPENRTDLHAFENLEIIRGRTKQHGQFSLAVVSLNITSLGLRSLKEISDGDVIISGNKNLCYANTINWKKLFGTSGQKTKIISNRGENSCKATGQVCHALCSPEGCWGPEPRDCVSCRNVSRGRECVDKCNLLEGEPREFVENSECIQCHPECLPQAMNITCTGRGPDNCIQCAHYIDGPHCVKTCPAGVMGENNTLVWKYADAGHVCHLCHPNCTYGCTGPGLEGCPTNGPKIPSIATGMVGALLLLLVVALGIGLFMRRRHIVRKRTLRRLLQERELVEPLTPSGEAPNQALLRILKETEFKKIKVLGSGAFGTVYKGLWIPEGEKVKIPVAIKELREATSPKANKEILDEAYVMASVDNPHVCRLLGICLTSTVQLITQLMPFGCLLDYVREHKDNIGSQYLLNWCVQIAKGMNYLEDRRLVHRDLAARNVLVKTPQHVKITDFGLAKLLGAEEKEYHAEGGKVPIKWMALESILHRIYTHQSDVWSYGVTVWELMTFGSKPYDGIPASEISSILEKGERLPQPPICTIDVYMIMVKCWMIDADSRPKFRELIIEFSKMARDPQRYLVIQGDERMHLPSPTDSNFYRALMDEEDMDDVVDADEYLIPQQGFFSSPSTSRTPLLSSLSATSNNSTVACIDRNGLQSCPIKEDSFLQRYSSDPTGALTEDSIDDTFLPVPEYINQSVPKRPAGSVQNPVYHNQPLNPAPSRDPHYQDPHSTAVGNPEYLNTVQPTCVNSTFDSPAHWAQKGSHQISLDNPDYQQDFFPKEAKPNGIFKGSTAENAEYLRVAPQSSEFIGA
# Dickkopf-related protein 1 (Homo sapiens), sequence (O94907 whole entry, looked up): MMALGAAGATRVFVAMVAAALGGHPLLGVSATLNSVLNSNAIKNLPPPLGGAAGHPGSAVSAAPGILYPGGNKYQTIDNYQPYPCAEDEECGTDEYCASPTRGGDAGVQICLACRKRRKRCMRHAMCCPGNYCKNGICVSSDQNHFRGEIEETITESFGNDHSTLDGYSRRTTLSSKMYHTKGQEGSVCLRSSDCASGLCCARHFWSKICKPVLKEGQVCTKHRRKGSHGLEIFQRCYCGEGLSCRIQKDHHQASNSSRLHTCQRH
# Torsin-1A-interacting protein 1 (Homo sapiens), sequence (Q5JTV8 whole entry, looked up): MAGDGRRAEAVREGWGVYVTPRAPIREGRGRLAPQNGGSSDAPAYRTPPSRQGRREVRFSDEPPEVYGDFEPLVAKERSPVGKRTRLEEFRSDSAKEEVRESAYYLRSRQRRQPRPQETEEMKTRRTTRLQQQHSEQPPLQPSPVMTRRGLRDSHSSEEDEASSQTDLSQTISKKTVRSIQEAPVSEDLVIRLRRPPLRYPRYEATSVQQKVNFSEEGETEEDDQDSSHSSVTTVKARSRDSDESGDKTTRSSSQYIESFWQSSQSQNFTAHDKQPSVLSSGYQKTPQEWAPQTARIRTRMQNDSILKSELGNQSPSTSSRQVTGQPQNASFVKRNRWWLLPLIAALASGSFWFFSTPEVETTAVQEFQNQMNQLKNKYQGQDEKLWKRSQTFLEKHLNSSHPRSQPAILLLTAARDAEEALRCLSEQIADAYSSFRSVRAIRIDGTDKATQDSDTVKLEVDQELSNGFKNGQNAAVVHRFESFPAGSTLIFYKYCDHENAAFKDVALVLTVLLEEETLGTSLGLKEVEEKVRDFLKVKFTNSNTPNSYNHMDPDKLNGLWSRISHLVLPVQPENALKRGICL
Structure (SMILES),composite z-score [1],composite z-score [2],composite z-score [3],z-score [4],composite z-score [5],composite z-score [6],composite z-score [7],composite z-score [8],composite z-score [9],composite z-score [10],composite z-score [11],z-score [12],composite z-score [13],composite z-score [14],composite z-score [15],composite z-score [16],composite z-score [17],composite z-score [18],composite z-score [19],composite z-score [20]
CCOC(=O)C[C@H]1[C@H](OC(=O)c2ccc(C(=O)c3ccccc3)cc2)[C@@H](NC(=O)c2ccccc2)c2cc(OCCCO)ccc2N1C(=O)c1ccccc1,0.576,0.188,-0.0053,0.0733 (inactive),0.656,0.0643,0.168,0.84,0.112,0.136,1.09,-1.33,0.224,0.461,0.168,0.0102,-0.0769,-0.234,0.63,0.872
CN(C)CCCC[C@@H]1NC(=O)[C@H]2C[C@@H](C(=O)NCCCCCN)[C@@H](c3cccc(OCCO)c3)N2C1=O,1.11,1.33,1.04,0.0522 (inactive),1.2,1.06,0.0076,0.0876,0.453,1.41,0.474,0.0761,0.669,2.22,1.51,0.233,0.351,0.863,2.53,1.44
COC(=O)[C@@]1(Cc2ccc(OC)cc2)[C@H]2c3cc(C(=O)N4CCCC4)n(CCc4ccc(O)c(O)c4)c3C[C@H]2CN1C(=O)c1ccccc1,1.49,0.845,1.35,-0.73 (inactive),0.0136,0.0777,-0.352,-0.269,-0.45,1.76,-1.4,-1.1,-0.618,1.39,0.679,-0.0057,-0.0977,1.12,2.24,0.0407
O=C1OCC=C[C@H]2OC34C=CCN(Cn5nnc6ccccc65)C(=O)[C@H]3N(CCCCCO)C(=O)[C@@H]4[C@@H]12 (stereo not given in full),0.665,0.26,0.586,-0.313 (inactive),-0.658,-0.614,-1.31,-0.77,-1.29,-0.212,-0.129,-0.0996,-1.3,-0.497,0.0598,0.184,-0.209,0.105,3.17,-0.464
COCCOC(=O)N1C(=O)[C@@]2(c3cc(C#Cc4ccc(OC)cc4)ccc31)[C@H](c1ccc(O)cc1)N1[C@H](c3ccccc3)[C@H](c3ccccc3)OC(=O)[C@H]1[C@@H]2C(=O)Nc1nc2ccccc2s1,0.666,-0.037,0.0407,-0.0561 (inactive),1.22,1.09,0.404,0.899,0.446,0.277,1.37,-1,0.389,1.18,0.907,-0.0778,-0.262,-0.129,0.373,0.912
CS(=O)(=O)CCOC(=O)C1=CC(CCCO)=CC(C2CC2)N(Cc2cc3c(cc2Br)OCO3)C=C1C(=O)OCCS(C)(=O)=O (stereo not given),0.405,0.049,0.49,1.22 (inactive),0.615,0.28,-0.0183,0.258,0.322,1.33,1.07,-1.2,-0.0224,0.331,-0.0113,-0.0192,-0.0035,0.357,1.11,0.598
